# Results reported in PubChem BioAssay (NCI).
# “And” between values parts separate entries of the source, which are not always exact repeats. Identical values can stand only once. The panel holds about 83,000 compounds, 20% with a hit somewhere; the sample as a whole holds those more often.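 Single-concentration screen, 48 h exposure, 96-well plates. Endpoint: percent growth. Below 10 = active.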 The source made the active and inactive calls.
# Tests used:
# Experiment in all cases: NCI-60 one-dose screen, 48 h (100 = growth as untreated, 0 = no growth, -100 = all killed)
# Details in all cases: 10 µM unless noted
# [1] = system: SK-MEL-2 melanoma
# [2] = system: EKVX NSCLC
# [3] = system: SN12C renal
# [4] = system: UO-31 renal
# [5] = system: TK-10 renal
# [6] = system: ACHN renal
# [7] = system: CAKI-1 renal
# [8] = system: A498 renal
# [9] = system: CCRF-CEM leukemia
# [10] = system: MOLT-4 leukemia
# [11] = system: SR leukemia
# [12] = system: RPMI-8226 leukemia
# [13] = system: OVCAR-8 ovarian
# [14] = system: OVCAR-5 ovarian
# [15] = system: OVCAR-4 ovarian
# [16] = system: SK-OV-3 ovarian
# [17] = system: IGROV1 ovarian
# [18] = system: OVCAR-3 ovarian
# [19] = system: HS 578T breast
# [20] = system: NCI/ADR-RES ovarian
SMILES,growth [1],growth [2],growth [3],growth [4],growth [5],growth [6],growth [7],growth [8],growth [9],growth [10],growth [11],growth [12],growth [13],growth [14],growth [15],growth [16],growth [17],growth [18],growth [19],growth [20]
COc1ccc(-c2cn[nH]c2-c2cc(OC)c(OC)c(OC)c2)cc1N,47.8% (inactive) and 62.1% (inactive),47.5% (inactive) and 44% (inactive),36.3% (inactive) and 28.5% (inactive),50.1% (inactive) and 34.7% (inactive),76.4% (inactive) and 91.4% (inactive),30.7% (inactive) and 29.4% (inactive),25.1% (inactive) and 22.9% (inactive),-1.49% (active),22.1% (inactive) and 21.2% (inactive),16.3% (inactive) and 23.4% (inactive),12% (inactive) and 19.5% (inactive),29.4% (inactive) and 23.7% (inactive),21.3% (inactive) and 12.9% (inactive),46% (inactive) and 48.7% (inactive),47.6% (inactive) and 38.8% (inactive),23% (inactive) and 36.5% (inactive),37.2% (inactive) and 15.6% (inactive),-7.09% (active) and -1.14% (active),39.5% (inactive) and 40% (inactive),-5.9% (active) and 4.84% (active)
COc1cc(Nc2nc3ccccc3nc2NS(=O)(=O)c2ccc(NC(=O)c3ccc(C)c(OC)c3)cc2)cc(OC)c1,45.7% (inactive),40.1% (inactive) and 8.65% (active),49.1% (inactive) and 14.8% (inactive),12.2% (inactive) and -20% (active),54.1% (inactive) and -35.5% (active),53.1% (inactive) and 1.39% (active),62.2% (inactive) and -11.6% (active),18.9% (inactive) and -44.3% (active),20% (inactive),37.5% (inactive) and 7.47% (active),31.3% (inactive) and 8.54% (active),8.4% (active),46.6% (inactive) and 5.53% (active),71.2% (inactive) and 3.89% (active),43.3% (inactive) and -2.71% (active),49% (inactive) and -44% (active),6.75% (active) and -30.1% (active),51.6% (inactive) and 6.96% (active),3.34% (active),75.5% (inactive) and 2.39% (active)
CC(=O)Nc1cccc2c1CCCC2,82.6% (inactive) and 75% (inactive),96.6% (inactive) and 94.7% (inactive),103% (inactive) and 100% (inactive),88.2% (inactive) and 91% (inactive),85.6% (inactive) and 83.7% (inactive),102% (inactive) and 110% (inactive),95.1% (inactive),97.8% (inactive) and 121% (inactive),82.6% (inactive) and 100% (inactive),104% (inactive) and 102% (inactive),104% (inactive) and 109% (inactive),88.8% (inactive) and 99% (inactive),86.5% (inactive) and 104% (inactive),98.8% (inactive) and 105% (inactive),106% (inactive) and 107% (inactive),89% (inactive) and 92.3% (inactive),119% (inactive) and 96.2% (inactive),107% (inactive) and 108% (inactive),92.8% (inactive) and 110% (inactive),97.6% (inactive) and 96.9% (inactive)
O=C1C2=C(C(=O)c3ccccc31)C(O)(S(=O)(=O)O)C(O)(S(=O)(=O)O)C1N=CC=CC21 (stereo not given),65.2% (inactive) and 47.4% (inactive),36.4% (inactive) and 30.5% (inactive),34.5% (inactive) and 39.1% (inactive),42.2% (inactive) and -0.599% (active),71.8% (inactive) and 68.1% (inactive),36.3% (inactive) and 32.8% (inactive),21.9% (inactive) and 15.8% (inactive),82.1% (inactive) and 33.9% (inactive),25.1% (inactive) and 41.9% (inactive),25.6% (inactive) and 48.2% (inactive),12.6% (inactive) and 61.2% (inactive),22.9% (inactive) and 44.8% (inactive),24.3% (inactive) and 10.6% (inactive),51.9% (inactive),28.7% (inactive) and 24.3% (inactive),44.8% (inactive) and 20.9% (inactive),33% (inactive) and -16.2% (active),22.4% (inactive) and 3.66% (active),13.3% (inactive),11.3% (inactive)
C/C(=N\NC(=O)c1ccncc1)c1ccccc1O,75.3% (inactive) and 18.8% (inactive),16.5% (inactive) and 31.5% (inactive),45.9% (inactive) and 46.9% (inactive),31.3% (inactive) and 20.6% (inactive),34.7% (inactive) and 37.4% (inactive),26.3% (inactive) and 26.5% (inactive),10.4% (inactive),68.9% (inactive),16% (inactive) and 15.8% (inactive),7.82% (active) and 10.7% (inactive),17.7% (inactive) and 16% (inactive),38.2% (inactive),37.1% (inactive) and 10.9% (inactive),48.2% (inactive) and 51% (inactive),20% (inactive) and 22.5% (inactive),45.6% (inactive) and 38.4% (inactive),32.1% (inactive) and 19.1% (inactive),20.3% (inactive) and 12.6% (inactive),76.1% (inactive),18% (inactive) and 16.9% (inactive)
CC(=O)Nc1cc(S(=O)(=O)O)cc2cc(S(=O)(=O)O)c(N=Nc3ccccc3)c(O)c12,116% (inactive) and 88.7% (inactive),115% (inactive) and 113% (inactive),106% (inactive) and 98.4% (inactive),94.2% (inactive) and 83.2% (inactive),110% (inactive) and 98.4% (inactive),106% (inactive) and 108% (inactive),99.6% (inactive),102% (inactive) and 92.4% (inactive),97.5% (inactive) and 90.8% (inactive),111% (inactive) and 94.7% (inactive),98.8% (inactive) and 92.1% (inactive),104% (inactive) and 96.3% (inactive),109% (inactive) and 99.5% (inactive),122% (inactive) and 113% (inactive),109% (inactive),128% (inactive) and 104% (inactive),117% (inactive) and 101% (inactive),121% (inactive) and 109% (inactive),92.9% (inactive) and 103% (inactive),107% (inactive) and 105% (inactive)
CCNC(=O)Nc1ccc(-c2nc3c(c(N4CCOC[C@@H]4C)n2)CCN(C2COC2)C3)cc1,41.7% (inactive),46.8% (inactive) and 17.4% (inactive),36.1% (inactive) and 14.7% (inactive),21.8% (inactive) and -6.18% (active),44.4% (inactive) and -22.3% (active),34.6% (inactive) and 7.24% (active),67.1% (inactive) and 0.578% (active),-24.1% (active) and -36.2% (active),52.8% (inactive) and 12.2% (inactive),52.2% (inactive) and 8.79% (active),47.9% (inactive) and 11.8% (inactive),23.3% (inactive) and 6.21% (active),48% (inactive) and 0.436% (active),46.7% (inactive) and 23.1% (inactive),23.1% (inactive) and -13% (active),13.9% (inactive) and -35% (active),15.2% (inactive) and -12.9% (active),40.4% (inactive) and 16% (inactive),1.21% (active),90.4% (inactive) and 12.4% (inactive)
S=C1SCN(Cc2ccccc2)CN1Cc1ccccc1,85% (inactive),98.5% (inactive),90.5% (inactive),26.7% (inactive),75.2% (inactive),84.5% (inactive),76.1% (inactive),74.4% (inactive),40.4% (inactive),70.6% (inactive),52.9% (inactive),17% (inactive),93.3% (inactive),93.2% (inactive),86.4% (inactive),103% (inactive),34.5% (inactive),32.4% (inactive),90.4% (inactive),73.6% (inactive)
